Assay outcomes deposited in PubChem by The Scripps Research Institute Molecular Screening Center.
An excerpt weighted towards active compounds, which were near 1.7% of everything screened.
PAD4 inh – blocks human protein arginine deiminase 4 | Q9UM07 | inhibition, % at 6.36 µM | recombinant PAD4, RCA probe fluorescence polarization | 0.41% of 330,000 active | AID 485272;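 active = percent inhibition above a cutoff equal to the mean of all tested compounds plus 3 SD, cut at about 15% in these data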
ZTA DNA inh – counter-screen for EBNA-1 inhibitors: inhibitors of Epstein-Barr virus ZTA. ZTA-DNA binding, fluorescence polarization. inhibition, % at 11 µM. AID 2234. P03206. 0.15% of 320,000 active; in the data active = inhibition above about 33%
LYPLA1 inh – counter-screen for PME1 inhibitors: inhibitors of human LYPLA1; recombinant LYPLA1, FP-Rh probe fluorescence polarization; 0.16% of 320,000 active; inhibition, % at 5.9 µM;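 active = inhibition above the mean of all tested compounds plus 3 SD, set per campaign, cut at about 14% in these data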;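 note: inhibitors block serine hydrolase probe labeling of LYPLA1 so polarization falls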
LYPLA2 inh – LYPLA2 (human) inhibition in PME1 counter-screen | recombinant LYPLA2, FP-Rh probe fluorescence polarization | inhibition, % at 5.9 µM | 0.38% of 320,000 active | AID 2177;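 active = inhibition above the screen-wide mean plus 3 SD, limit set per campaign, cut at about 26% in these data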
EBNA-1 inh – blocks EBNA-1 binding to DNA; EBNA-1 DNA binding, fluorescence polarization; inhibition, % at 14.8 µM; 0.34% of 300,000 active; in the data active = inhibition above about 28%
GSTO1 counter – counter-screen for RBBP9 inhibitors: inhibitors of human GSTO1. P78417. recombinant GSTO1, activity-based probe fluorescence polarization. inhibition, % at 5.96 µM. 1.1% of 300,000 active. AID 1974;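 active = inhibition above the campaign mean inhibition plus 3 SD, cut at about 35% in these data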
GSTO1 confirm – GSTO1 (human) inhibition, confirmation; AID 2176; inhibition, % at 5.96 µM; 54% of 2,400 active; recombinant GSTO1, probe fluorescence polarization; shares compounds with GSTO1 counter;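 active = inhibition above the primary screen's cutoff, its mean inhibition plus 3 SD, cut at about 35% in these data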;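 note: loss of polarization as inhibitors block binding of rhodamine sulfonate ester activity probe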
Of the large screens only hits and unclear results are named; the others gave an inactive call (follow-up assays come after a bar, where shown).

CCCc1cc(=O)[nH]c(SCC(=O)NC(=O)NC2CCCC2)n1	none (no result: EBNA-1 inh, GSTO1 counter)
Cc1ccc(C(=O)NNc2cc(N3CCCC3)nc(N3CCCC3)n2)cc1	GSTO1 counter 49 | GSTO1 confirm 72
Cc1noc(C)c1COC(=O)[C@@H](NC(=O)c1ccccc1)C(C)C	none
CCN(CC)S(=O)(=O)c1cccc(C(=O)N/N=C/c2ccc(O)c(O)c2O)c1	GSTO1 counter 63.1 | GSTO1 confirm inactive
Nc1ccc(N2CCCCC2)cc1N1CCCCC1	GSTO1 counter 56.9 | GSTO1 confirm inactive
O=C(Nc1ccccc1)NN(C(=O)CCl)c1ccccc1	GSTO1 counter 82.4 | GSTO1 confirm 87.7
Cn1cnnc1SCC(=O)Nc1cc(S(=O)(=O)N2CCCCC2)ccc1Cl	none
CC1(C(=O)NC2CCCCC2)CCC(=O)N1Cc1cccnc1 (stereo not drawn)	GSTO1 counter 52 | GSTO1 confirm inactive
CC(C)C(=O)Nc1ccc(C(=O)NNC(=S)NC(=O)c2ccco2)cc1	GSTO1 counter 45.5 | GSTO1 confirm inactive
Cc1ccc(N2C(=O)c3cccc4c(N)ccc(c34)C2=O)c2cccnc12	none
Cc1ccc(S(=O)(=O)N2CCN(CC(=O)N/N=C\c3ccc(O)c(O)c3)CC2)cc1	GSTO1 counter 45.9 | GSTO1 confirm inactive
O=c1c2c([N+](=O)[O-])cc([N+](=O)[O-])cc2sn1-c1ccc(Br)cc1	GSTO1 counter 37.7 | GSTO1 confirm inactive
CCCn1cc(NC(=O)c2cc(-c3ccccc3)on2)cn1	none
COC(=O)C1(C)Cc2cc(OC(C)=O)c(OC(C)=O)cc2N1 (stereo not drawn)	GSTO1 counter 66 | GSTO1 confirm inactive
Cc1ccc(S(=O)(=O)C(C#N)c2nc3ccccc3nc2N2CCCC2)cc1 (stereo not drawn)	GSTO1 counter 51 | GSTO1 confirm inactive
O=S(=O)(c1ccc(S(=O)(=O)N2CCOCC2)cc1)N1CCCC1	none
Cc1ccc(C(=O)OCC(=O)c2c[nH]c3ccccc23)cc1	none
N#Cc1c(SCC(=O)Nc2nncs2)sc2c(O)cc(=O)[nH]c12	GSTO1 counter 50.8 | GSTO1 confirm 63.2
O=C(C[C@@H]1C/C=C\CCC(=O)OC[C@H](Cc2ccccc2)NC1=O)N[C@@H](CO)Cc1ccccc1	none (no result: ZTA DNA inh, LYPLA1 inh, LYPLA2 inh, EBNA-1 inh, GSTO1 counter)
CC(=O)NN1C(=O)/C(=C\c2ccc(O)cc2)SC1=S	none
COCCN(C(=O)CSc1nnc(-c2cccc(F)c2)n1N)c1c(N)n(CC(C)C)c(=O)[nH]c1=O	none
COCCn1cnnc1SCC(=O)c1ccc(S(=O)(=O)N2CCCC2)cc1	GSTO1 counter 61 | GSTO1 confirm 61
O=C1C=C(O)c2c(O)cccc2C1=O	GSTO1 counter 38 | GSTO1 confirm inactive
O=C(CCc1ccc(O)c(O)c1)N/N=C/c1ccc2c(c1)OCO2	GSTO1 counter 43.8 | GSTO1 confirm inactive
COc1ccc(NC(=S)NC(NC(=O)CCl)C(Cl)(Cl)Cl)c([N+](=O)[O-])c1 (stereo not drawn)	GSTO1 counter 92 | GSTO1 confirm 97
CC(C)c1ccc(N=C(N)N=C(N)N)cc1	none
CCc1ccc(CN(C)C(=O)c2cc(COc3cc(C)c(Cl)c(C)c3)on2)nc1	none
Cc1ccc(C(O)(C(=O)NN(C(=O)c2ccccc2)c2ccccc2)c2ccc(C)cc2)cc1	none
NC(=O)c1cc(N)ccc1N1CCCC1	GSTO1 counter 51 | GSTO1 confirm inactive
CCCCn1c(NC(=O)CC)c(C#N)c2nc3ccccc3nc21	none
CC/C(=N/NC(=O)c1ccc(Br)cc1)c1ccc(OCCN2CCOCC2)cc1	none
CCn1nc(NS(=O)(=O)c2ccccc2[N+](=O)[O-])c2cc3ccc(C)cc3nc21	none
COc1cc2c(cc1OC)C(C1C(=O)CC(C)(C)CC1=O)N(C(=O)CCl)CC2 (stereo not drawn)	none
O=C(NC1CCCC1)c1ccc2nc[nH]c2c1	none
CN(Cc1ccccc1)C(=O)CC(c1ccccc1)c1cc(Cl)ccc1O (stereo not drawn)	GSTO1 counter 58 | GSTO1 confirm inactive
O=C1C=C(c2ccc(F)cc2OCc2ccccc2)C[C@@H](c2ccc(F)cc2)C1	none (no result: EBNA-1 inh, GSTO1 counter)
